Screening data: PubChem, National Center for Advancing Translational Sciences (NCATS)
An excerpt weighted towards active compounds, which were near 2.3% of everything screened.
Abeta yeast res – A-beta toxicity reversal in yeast; Potency, µM (highest dose often 46.1 µM), hits mostly activators; 410,000 compounds, 0.063% hits; yeast expressing A-beta42, growth rescue, OD600, 48 h; response scale: 0% DMSO, 100% iron-clioquinol control; AID 1347071; note: nearly all actives have a fitted effect of over 55% in size
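Growth rescue measured by 600 nm absorbance after 48 h yeast culture at 30 C with compound. Values normalized between DMSO and an equimolar ferric chloride plus clioquinol control.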
FUS suppressor – FUS proteinopathy suppression in yeast; Potency, µM (highest dose often 76.6 µM), actives largely listed as activators; S. cerevisiae FUS-expressing, growth rescue, OD600, 24 h; AID 1347120; 390,000 compounds, 0.24% hits; note: nearly all actives have a fitted effect of over 55% in size
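Yeast expressing FUS under galactose induction, OD 0.005 in 2% galactose medium; compounds in a dilution series, 24 h at 30C. Growth rescue by absorbance at 600 nm; CP55940 positive control, DMSO negative.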
TDP43 rescue – inhibitors of TDP-43 toxicity in yeast. TDP-43 expressing yeast growth rescue, BacTiter-Glo, 24 h. Potency, µM (doses to about 46.1 µM), most hits filed as activators. 410,000 compounds, 1.8% hits. AID 652104; note: nearly all actives have a fitted effect of over 50% in size
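In this qHTS, compounds that restore growth of yeast expressing TDP-43 appear as activators. Cells (OD600=0.02, galactose medium, raffinose-pregrown) are incubated with compound 24 hr at 30 deg C and growth is quantified by BacTiter-Glo.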
aSyn rescue – inhibitors of alpha-synuclein toxicity in yeast | 370,000 compounds, 0.14% hits | Potency, µM (series often up to 46.1 µM), usual class: activators | AID 652106 | Yeast expressing alpha-synuclein, growth rescue, BacTiter-Glo, 24 h; note: nearly all actives have a fitted effect of over 65% in size
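Rescue of yeast growth: cells expressing toxic alpha-synuclein, induced in galactose at OD600 0.02, incubated with compound 24 h at 30 C. ATP luminescence quantified growth; inhibitors of toxicity appear as activators.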
Akt phos inh – Akt phosphorylation inhibition; Neuro2A IGF-stimulated pAkt S473 HTRF, 20 min; active compounds read low; activity change, % for hits at 50 µM; 360,000 compounds, 0.32% hits; AID 651550; in the data active = activity change below about -80%; inconclusive = mostly about -51% to -80%
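Single-point screen (50 µM final compound) in Neuro2A cells stimulated 20 min with 6 nM IGF at 37 deg C. After lysis, Ser473-phosphorylated Akt read by HTRF (ex 330 nm, em 615/665 nm) as the 665/615 ratio.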
Each line names hits and unclear results; the compound was inactive in the other large screens. Unless noted, calls come from the whole dose curve; as a rule, active = well fitted curve in the direction sought with a large enough effect; inconclusive = small, poorly fitted or top-dose-only effect, or another doubt; inactive = no such curve, though single readings can be large; an effect the other way counts as inactive or inconclusive.

O=[N+]([O-])c1ccccc1CNc1ccc(F)c(Cl)c1	TDP43 rescue 17.8µM
COc1cc(C(=O)Nc2sc(C(=O)N3CCOCC3)c(C)c2C#N)cc(OC)c1OC	aSyn rescue inconclusive, Akt phos inh -106.6%
COc1ccc(C2(CNC(=O)C(=O)Nc3ccc(F)cc3)CCCC2)cc1OC	none (no result: aSyn rescue, Akt phos inh)
CCSc1nnc(-c2cnn(-c3ccccc3)c2-n2cccc2)n1C	Akt phos inh -115%
COc1cccc(NC(=O)Cn2c(=O)n(CCc3cccc(C)c3)c(=O)c3ccccc32)c1	none (no result: aSyn rescue, Akt phos inh)
COc1cccc2[nH]c(C(=O)NCC3CCCO3)cc12 (configuration not stated)	none
Cc1cc(Nc2cccc(Cl)c2)nc2ccc(NC(=O)c3cncc(Br)c3)cc12	FUS suppressor 32µM, TDP43 rescue 22µM (no result: aSyn rescue, Akt phos inh)
COc1ccc(N2CCN(c3nc4ccccc4nc3NS(=O)(=O)c3ccccc3)CC2)cc1	TDP43 rescue 20µM
O=[N+]([O-])c1nn(-c2cccc(Cl)c2)n(O)c1=NCc1cccnc1	TDP43 rescue 11µM (no result: FUS suppressor)
CC[C@]12c3[nH]c4cc(CCC(=O)N(C)C)ccc4c3CCN1C(=O)[C@@H](CC(=O)NCc1ccc(OC)c(OC)c1)C[C@@H]2C(=O)N1CCN(C(=O)c2ccco2)CC1	none
OCc1ccc(-c2nn(Cc3ccccc3)c3ccccc23)o1	aSyn rescue 4µM
Cc1ccc(-c2nc(N)sc2-c2ccccc2)cc1C	TDP43 rescue 16µM (no result: FUS suppressor)
CC(=O)C(=Cc1ccc(Cl)cc1)C(=O)c1ccccc1	TDP43 rescue inconclusive
Cc1cccc(C(=O)NCC(=O)N2CCN(c3ccc(Cl)cc3)CC2)c1	none
COc1cccc(/C(C)=N/NS(=O)(=O)c2ccc(Cl)cc2)c1	none
CCc1c(C)sc(NC(=O)C2CCCO2)c1C#N (configuration not stated)	TDP43 rescue 22µM
Cc1cc(F)ccc1Nc1nc2ccc(Cl)cc2n2cnnc12	TDP43 rescue inconclusive (no result: aSyn rescue, Akt phos inh)
Cc1ccc(CNC(=O)c2cc(C3CC3)nc3c2c(C)nn3-c2cccc(Cl)c2C)cc1	none (no result: aSyn rescue, Akt phos inh)
Cc1cccc(NC(=O)C2C(c3ccccc3)C2(Cl)Cl)c1 (configuration not stated)	TDP43 rescue 22.4µM
CSC[C@H](NC(=O)Cc1c(C)c2cc3c(C)c(C)oc3cc2oc1=O)C(=O)N[C@@H](Cc1ccccc1)C(=O)O	none
Cc1cc(C)c(C(=O)CC2(O)C(=O)Nc3ccccc32)cc1C (configuration not stated)	Akt phos inh -115.7%
CCCN1C(=O)/C(=C/c2ccc(N3CCCC3)c(C)c2)NC1=S	TDP43 rescue 3.2µM
CCOc1ccccc1NC(=O)c1cnccn1	TDP43 rescue 11.2µM
Cc1ccc2c(=O)cc(C(=O)N(Cc3ccccc3Cl)C3CCS(=O)(=O)C3)oc2c1 (configuration not stated)	none (no result: aSyn rescue, Akt phos inh)
COc1ccc2c(c1)c(=O)c(S(=O)(=O)c1ccc(F)cc1)cn2Cc1ccccc1Cl	none (no result: aSyn rescue, Akt phos inh)
COc1ccc(C=CC(=O)c2ccc(OC)c(OC)c2O)cc1OC	TDP43 rescue 13µM, aSyn rescue inconclusive
COc1ccc(-c2cc(C(=O)NCc3ccc(Cl)cc3)no2)cc1OC	Akt phos inh -92.4%
CC(C)COc1ccc(-c2nn(-c3ccccc3)cc2CO)cc1	TDP43 rescue 28µM
CCc1nc2nc(C)cc(Nc3ccc(Br)cc3F)n2n1	none (no result: aSyn rescue, Akt phos inh)
N#Cc1c2n(c3c(=O)n(Cc4ccc(Cl)cc4)cnc13)CCCCC2	TDP43 rescue 20µM
CN1c2ccccc2-c2nc(SCC(=O)Nc3ccccc3)ncc2S1(=O)=O	none (no result: aSyn rescue, Akt phos inh)
COc1ccccc1N1CCN(C(=O)c2ccc3c(c2)N(Cc2ccccc2)C(=O)c2ccccc2S3(=O)=O)CC1	FUS suppressor inconclusive, TDP43 rescue inconclusive (no result: aSyn rescue, Akt phos inh)
COc1ccc(-c2cc(C(=O)Nc3ccc(C#N)cc3)no2)cc1	none (no result: aSyn rescue, Akt phos inh)
COc1ccc(C(=O)O/N=C(\C)c2cnccn2)cc1	TDP43 rescue 17.8µM
CC(C)OC1=CC(=O)OC(c2cccc(Cl)c2)C1 (configuration not stated)	TDP43 rescue 22.4µM
COc1ccc(OC)c(-c2csc(NC(=O)Cc3ccc(F)cc3)n2)c1	TDP43 rescue 14µM
CSc1cccc(NS(=O)(=O)c2cn(C)c(C)n2)c1	none (no result: Akt phos inh)
C=CCNc1nc(Nc2ccc(OC)cc2)nc(OC)n1	TDP43 rescue 20µM
Cc1ccc(CNC(=O)C2CCN(S(=O)(=O)c3c(C)noc3/C=C/c3cccs3)CC2)cc1	none (no result: aSyn rescue, Akt phos inh)
O=C(CNC(=O)C1CCCCC1)OCC(=O)c1ccc(C2CCCCC2)cc1	none (no result: Abeta yeast res, FUS suppressor, TDP43 rescue, Akt phos inh)
Cc1ccc2c(c1)c(C)c(C)n2CC(O)Cn1nnc2ccccc21 (configuration not stated)	Abeta yeast res 10µM, FUS suppressor inconclusive, TDP43 rescue inconclusive, aSyn rescue inconclusive
COC(=O)C1=C(C)N(c2cccc(Cl)c2)C(=O)C1	Akt phos inh -118.1%
CC(=O)Nc1cccc(-c2csc(Nc3ccc(C)cn3)n2)c1	TDP43 rescue inconclusive
CCOCCCn1c(=N)c(S(=O)(=O)c2ccc(C)cc2)cc2c(=O)n3ccccc3nc21	none (no result: Akt phos inh)
O=C(O)C1=C[C@H](c2csc3ccccc23)C[C@H](OCc2ccc(CO)cc2)O1	none
Cc1cccc(N2CCN(C(=O)COc3ccc4c(c3)CCC4)CC2C)c1 (configuration not stated)	FUS suppressor inconclusive, TDP43 rescue 35µM
COc1ccc(NS(=O)(=O)c2cccc3ccccc23)cc1	TDP43 rescue 11µM, aSyn rescue inconclusive
O=C(COc1c(Br)cc(Br)c2cccnc12)N1CCc2ccccc2C1	TDP43 rescue inconclusive, aSyn rescue 12.6µM
Cc1ccc(NC(=O)N2CCN3CCCCC3C2)cc1F (configuration not stated)	none (no result: aSyn rescue, Akt phos inh)
CS(=O)(=O)c1nc(-c2ccc(F)cc2)cc(C(F)(F)F)n1	none
CC(=O)NC1=C(NC2CCS(=O)(=O)C2)C(=O)c2ccccc2C1=O (configuration not stated)	TDP43 rescue 25.1µM (no result: FUS suppressor)
CCOC(=O)c1nnn(-c2nc(OC)nc(N3CCCC3)n2)c1-c1ccccc1	TDP43 rescue inconclusive
COc1ccc(CN2C(=O)N3Cc4ccccc4C3CS2(=O)=O)cc1 (configuration not stated)	none (no result: Abeta yeast res, TDP43 rescue, aSyn rescue, Akt phos inh)
COc1ccc(C(=O)OCCN2CCN(C3CN(Cc4cn(Cc5ccccc5Cl)nn4)S(=O)(=O)C3)CC2)cc1OC (configuration not stated)	none (no result: Abeta yeast res, TDP43 rescue, aSyn rescue, Akt phos inh)
COC(=O)[C@]12C[C@H](CC(=O)NCc3cccs3)C(=O)N(Cc3cccc4ccccc34)C1=C[C@H](C(C)(C)C)O[C@@H]2C	FUS suppressor 10µM (no result: Abeta yeast res, TDP43 rescue, aSyn rescue, Akt phos inh)
O=C(NC1CCSc2ccccc21)c1cc([N+](=O)[O-])ccc1N1CCOCC1 (configuration not stated)	TDP43 rescue 35µM
CCOc1ccc(-c2cc(OC(=O)c3ccccc3)c3c(C)oc(C)c3c(=O)c2)cc1	FUS suppressor inconclusive (no result: aSyn rescue, Akt phos inh)
Cc1ccc(Sc2ccc(CO)cc2[N+](=O)[O-])cc1	TDP43 rescue 14µM
Cc1ccc(Nc2ncnc3onc(C)c23)cc1Cl	TDP43 rescue 35µM (no result: aSyn rescue, Akt phos inh)
Cc1ccc(NC(=O)CSCC(=O)N(C)CCOc2ccc(Cl)cc2)cc1	TDP43 rescue inconclusive
O=C(CS(=O)c1ccc(C(F)(F)F)cc1[N+](=O)[O-])Oc1ccccc1 (configuration not stated)	TDP43 rescue 22µM
O=C(NCc1cccc(Cl)c1)c1ccc(-c2cccnc2)c2ccoc12	TDP43 rescue 35µM
